Only a selection was taken, and hits are over-represented in it overall.
HT1080 IDH1KD tx – qHTS for induction of synthetic lethality in tumor cells producing 2HG: qHTS for the HT-1080-IDH1KD cell line | AID 686971, 2013 | 2% of 360,000 active | Potency, µM (titrated, usually from 46.1 µM), for the others: top-dose activity, negative = toxicity, actives largely listed as cytotoxic | HT-1080 IDH1 knockdown viability, ATP luminescence, 48 h;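 further: potency means the concentration at half of the fitted maximal effect; 0% = DMSO wells and -100% = cell-free medium wells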
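Assay cells: HT-1080 with IDH1 knockdown, 750 per well, RPMI/5% FBS. Exposure: 48 h at 37 °C following 2 h pre-incubation. Read: CellTiter-Glo luminescence; fitted concentration-response, curve class assigned.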
IL1B secr inh – qHTS for Inhibitors of Inflammasome Signaling: IL-1-beta AlphaLISA Primary Screen | 4.7% of 360,000 active | THP-1 LPS/ATP IL-1B secretion, AlphaLISA, 16 h; stronger effect = lower value | activity change, % at 57.5 µM; in the data active means activity change below about -50%; inconclusive means mostly about -30% to -49%
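Secreted IL-1B measured by AlphaLISA bead assay after 16 h compound exposure of THP-1 cells; compounds (final up to 57.5 uM) added 1 h before LPS (250 ng/mL) and ATP (1.25 mM) stimulation; lower signal means less secretion.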
HT1080-NT tox – qHTS for induction of synthetic lethality in tumor cells producing 2HG: qHTS for the HT-1080-NT fibrosarcoma cell line. HT-1080-NT fibrosarcoma viability, CellTiter-Glo ATP luminescence, 48 h. Potency, µM (doses to about 46.1 µM), for inactives: at the top dose activity, negative = less viability, most hits filed as cytotoxic. 1.6% of 360,000 active;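 further: NT is the 2HG producing partner of a matched IDH1 knockdown line; potency means the concentration at half of the fitted maximal effect; 0% = DMSO-treated cells and -100% = media-only wells without cells; nearly all actives have a fitted effect of over 55% in size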
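Fibrosarcoma NT cells, 750 per well in 5% FBS RPMI, were exposed to compound for 48 hours. Viability: CellTiter-Glo luminescence.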
12-LOX inh – Primary qHTS assay for inhibitors of human arachidonate 12S-lipoxygenase (ALOX12): Round 2. 1.1% of 580,000 active. Polyunsaturated fatty acid lipoxygenase ALOX12 (Homo sapiens), P18054. purified 12hLO, xylenol orange hydroperoxide absorbance. AID 1671190, 2021. Potency, µM (titrated, usually from 108 µM), for inactives: top-dose activity change, negative = inhibition, hits mostly inhibitors; further: potency means the concentration at half of the fitted maximal effect
Target sequence (P18054 whole entry, looked up): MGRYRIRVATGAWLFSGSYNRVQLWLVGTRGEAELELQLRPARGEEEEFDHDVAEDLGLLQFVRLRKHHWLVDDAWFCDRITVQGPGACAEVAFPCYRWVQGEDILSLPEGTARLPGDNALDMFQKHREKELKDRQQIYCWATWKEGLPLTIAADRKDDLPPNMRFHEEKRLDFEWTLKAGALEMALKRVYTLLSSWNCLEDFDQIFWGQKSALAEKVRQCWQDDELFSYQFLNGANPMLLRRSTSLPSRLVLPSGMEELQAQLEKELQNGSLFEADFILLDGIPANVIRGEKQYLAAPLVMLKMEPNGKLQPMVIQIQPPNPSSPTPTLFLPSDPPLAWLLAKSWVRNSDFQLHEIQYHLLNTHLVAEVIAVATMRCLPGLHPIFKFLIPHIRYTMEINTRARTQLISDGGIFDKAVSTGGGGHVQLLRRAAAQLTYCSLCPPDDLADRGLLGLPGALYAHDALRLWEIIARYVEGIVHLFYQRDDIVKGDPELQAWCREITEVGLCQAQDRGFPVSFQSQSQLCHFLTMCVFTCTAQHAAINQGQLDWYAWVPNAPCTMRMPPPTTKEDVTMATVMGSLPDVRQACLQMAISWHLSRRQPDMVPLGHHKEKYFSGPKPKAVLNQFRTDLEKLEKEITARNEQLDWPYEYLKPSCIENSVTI
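Purified human 12hLO at 150 nM in 25 mM Hepes, 0.01% Triton X-100, pH 7.0, preincubated 15 min at room temperature with compound. Reaction started with 40 uM arachidonic acid, 30 min at room temperature. Hydroperoxide measured by Fe-xylenol orange, 573/405 nm absorbance ratio.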
DT40 TDP1 no CPT – qHTS for Inhibitors of human tyrosyl-DNA phosphodiesterase 1 (TDP1): qHTS in cells in absence of CPT. DT40 Tdp1-/- hTDP1 cells, no CPT, ATP luminescence, 48 h. Potency, µM (highest dose often 46.2 µM), for the others: at the highest dose activity change, negative = growth inhibition, most hits filed as inhibitors. 15% of 420,000 active. AID 686978, 2013; further: potency means the concentration at half of the fitted maximal effect; nearly all actives have a fitted effect of over 55% in size
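Chicken DT40 Tdp1-/- cells complemented with human TDP1, screened without camptothecin (DMSO vehicle only), 400 cells/well. Compounds pin-transferred, cells incubated at 37 °C for at least 48 hr. Growth read as ATP-dependent luminescence (CellTiter-Glo, 30 min at RT).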
DT40 TDP1 CPT – qHTS for Inhibitors of human tyrosyl-DNA phosphodiesterase 1 (TDP1): qHTS in cells in presence of CPT | Potency, µM (top dose mostly 46.2 µM), for inactives: top-dose activity change, negative = growth inhibition, usual class: inhibitors | AID 686979, 2013 | chicken DT40 Tdp1-/-;hTDP1 cells + 20 nM CPT, ATP luminescence, 48 h | 12% of 420,000 active; further: potency means the concentration at half of the fitted maximal effect; nearly all actives have a fitted effect of over 55% in size
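Chicken DT40 Tdp1-/- cells complemented with human TDP1, 400 cells/well, exposed to compounds plus 20 nM camptothecin for at least 48 h at 37 C; viability read as ATP content by CellTiter-Glo luminescence.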
Active calls of the source: *; ? = inconclusive; / = no result given; [ ] = another dose, or the depositor's remark. Unless noted, the call rests on the fitted dose curve; in most records, active means well fitted curve in the direction sought with a large enough effect; inconclusive means small, poorly fitted or top-dose-only effect, or another doubt; inactive means no such curve, though single readings can be large; an effect the other way counts as inactive or inconclusive. Unless noted, on the % scale 0 is the no-effect control and ±100 the full control effect.

SMILES | HT1080 IDH1KD tx | IL1B secr inh | HT1080-NT tox | 12-LOX inh | DT40 TDP1 no CPT | DT40 TDP1 CPT
Cc1cncc2cccc(S(=O)(=O)N3CCCN(C(=O)CN)C[C@@H]3C)c12 | / | / | / | 4.3µM* | / | /
CCOC(=O)c1c(NC(=O)C2C3C=CC(C3)C2C(=O)O)sc2c1CC(C)CC2 (configuration not stated) | -30% | 15 | -8% | 0% | -26% | ?
Cc1ccccc1NC(=O)CSc1nc(COc2ccccc2)nc2ccccc12 | -26% | -24 | 0% | 2% | -30% | ?
Cc1cc(C(C)(C)C)cc(C)c1COC(=O)c1cccnc1 | ? | 77 | ? | -10% | ? | -12%
COc1ccc(S(=O)(=O)N(C)C[C@H]2Oc3ccc(NC(=O)Nc4ccc5c(c4)OCO5)cc3C(=O)N([C@H](C)CO)C[C@@H]2C)cc1 | -13% | 0 | -7% | -1% | ? | 21µM*
O=C1OC(CN2CCOCC2)CN1/N=C/c1ccc([N+](=O)[O-])o1 (configuration not stated) | / | / | / | ? | -25%[21.1 µM] | -25%[21.1 µM]
CCCn1c(N)c(C(=O)CSc2ccc3ccccc3n2)c(=O)n(C)c1=O | / | / | / | 12% | / | /
CCCN(C(=O)Cc1nc(-c2ccc(OC)cc2)no1)c1ccccc1C | / | / | / | -24% | ? | 21µM*
O=C(COc1ccc(Br)cc1CNC1CCCC1)Nc1ccccc1 | ? | -63* | ? | 3% | 18µM* | ?
O=C1NCCOCCN(C(=O)c2cccs2)[C@@H]2CCCC[C@H]12 | / | / | / | 33% | / | /
Cc1ccc2nc(SCC(=O)c3c(C)[nH]c4ccccc34)[nH]c2c1 | -3% | ? | -13% | -10% | 18µM* | 23µM*
O=C(Nc1ccccc1F)Nc1cccc2ccc(O)cc12 | 2% | -9 | 6% | ? | 16µM* | 16µM*
COc1ccccc1CNc1nc(NCc2cccc(OC)c2OC)c2sccc2n1 | ? | -90* | 21µM* | ? | 7.3µM* | 4.6µM*
CC(C)C#Cc1ccc2c(c1)O[C@@H](CN(C)S(=O)(=O)c1cn(C)cn1)[C@@H](C)CN([C@H](C)CO)S2(=O)=O | 1% | -2 | -3% | -5% | ? | ?
CCSc1cnn(-c2ccccc2)c(=O)c1Cl | ? | -94* | ? | ? | ? | 6%
CCOc1ccccc1C(=O)Nc1cc(OC)ccc1OC | ? | 28 | 12% | 25% | ? | -21%
Cc1cc(O)ccc1NC(=O)Cc1cccc2ccccc12 | -16% | 12 | 0% | 16% | -4% | -16%
O=C(c1cccc(Cl)c1)N1CCCN(c2cn[nH]c(=O)c2Cl)CC1 | / | / | / | 1% | / | /
COc1ccc(-c2csc3ncn(-c4ccccc4)c(=O)c23)cc1OC | -14% | 12 | -10% | 5% | -18% | -2%
Cc1cc(Cl)ccc1NS(=O)(=O)c1c(C(=O)N2CCCCCC2)c(C)n(C)c1C | / | / | / | 2% | 21µM* | ?
CCOC(=O)C1(C)CCCCCN1C(=O)c1ccc(OC)c(C(F)(F)F)c1 (configuration not stated) | 0% | -6 | 5% | 2% | 10µM* | 23µM*
CCSc1nn(CC(=O)Nc2ccc(C(=O)OC)cc2)c(N)c1S(=O)(=O)c1ccc(C)cc1 | / | / | / | -29% | 21µM* | 16µM*
CN(C)C(CNC(=O)c1cc(=O)[nH]c2ccccc12)c1ccc(F)cc1 (configuration not stated) | / | / | / | 38% | / | /
Cc1nc2c(-c3ccccc3)cnn2c(N)c1-c1ccccc1 | ? | -78* | ? | 21% | ? | -28%
COC(=O)[C@]1(Sc2ccccc2)CC(=O)N[C@@H]1c1ccccc1 | 1% | 9 | 0% | -5% | ? | -12%
SMILES | HT1080 IDH1KD tx | IL1B secr inh | HT1080-NT tox | 12-LOX inh | DT40 TDP1 no CPT | DT40 TDP1 CPT
COc1ccc2c(c1)CCc1c(C(=O)Nc3cc(C)n(Cc4ccc(Cl)cc4)n3)noc1-2 | 16% | 44 | 17% | 14% | ? | ?
CSc1ccc(CCNC(=O)c2ccc3c(Cl)c4c(nc3c2)CCCC4)cc1 | / | / | / | -17% | 23µM* | ?
CN1/C(=C/C=C(C#N)C#N)C=Cc2ccccc21 | 5% | 20 | 1% | 1% | -12% | -13%
CCN1CCN(CCCN2CC3(CCN(c4ncccc4F)CC3)OC2=O)CC1 | / | / | / | 7% | / | /
Cc1ccc(C(=O)Nc2cccnc2)cc1[N+](=O)[O-] | 13% | -16 | 17% | 2% | 4% | -14%
CCc1cc2c(=O)c(-c3nc4ccccc4n3C)coc2c(CN2CCCC(C)C2)c1O (configuration not stated) | -5% | -1 | -2% | 18% | 9.2µM* | ?
Cc1cc(C)cc(NC(=O)Nc2ccc(-n3ccc(C(F)(F)F)n3)cc2)c1 | 23µM* | -77* | 21µM* | 2% | 21µM* | ?
O=C(NCc1cccc(F)c1)c1ccc(CS(=O)c2ccccc2Cl)o1 (configuration not stated) | / | / | / | -23% | 23µM* | 16µM*
CCn1cc[n+](C)c1P(c1ccccc1)c1ccccc1 | -23% | 0 | -18% | 40µM* | 0.013µM* | 0.65µM*
CCCN(Cc1cc2cc(C)ccc2[nH]c1=O)C(=O)c1cccc(Cl)c1 | / | / | / | ? | 23µM* | ?
CCOc1cc2c(cc1CNC(=O)c1ccc(F)cc1Br)OC(C)C2 (configuration not stated) | / | / | / | -10% | / | /
Cc1ccc2[nH]c3c(N4CCc5ccccc5C4)ncnc3c2c1 | -8% | -83* | 21µM* | -18% | 3.7µM* | 2.9µM*
O=C(c1cccc([N+](=O)[O-])c1)N1CCN(c2ccc(Nc3ccccc3)nn2)CC1 | / | / | / | 3% | 21µM* | ?
O=S(=O)(NCc1nc2cccnc2n1Cc1ccccc1)c1ccc2c(c1)CCCC2 | / | / | / | -16% | 21µM* | ?

Screening data (PubChem)
